Hits are enriched below; roughly 9.5% of the tested compounds scored in any of these assays.
NS1 function inh – inhibitors of influenza NS1 protein function; Potency, µM (titrated, usually from 46.1 µM); 270,000 tested, 0.4% active; AID 2326; note: actives are rising curves; nearly all actives have a fitted effect of over 50% in size
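In this qHTS, NS1 from influenza A is expressed in budding yeast, where it slows growth. Cells are switched from glucose to 2% galactose medium (pH 6.0, -URA), treated with compound, and growth recovery is read at OD600.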
RE007 growth inh – less growth of the S. pombe RE007 Vpr strain | S. pombe RE007 Vpr strain, BacTiter-Glo ATP luminescence, 24 h | 360,000 tested, 0.21% active | AID 651644 | Potency, µM (top dose mostly 92.2 µM), usual class: inhibitors; active = well fitted falling curve with a large enough effect; inconclusive = small, poorly fitted or top-dose-only effect; inactive = no such curve, though single readings can be large or run the other way; note: nearly all actives have a fitted effect of over 50% in size
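Fission yeast RE007 carrying one integrated HIV-1 vpr copy, seeded at OD 0.01 in PMG+AL medium with 23 nL pinned compound. Grown 24 h at 30 degrees; viability read by BacTiter-Glo luminescence after 5 min.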
SARS PLP yeast – SARS-CoV PLP inhibition in yeast; S. cerevisiae expressing SARS-CoV PLpro, growth rescue; Potency, µM (highest dose often 32.9 µM), usual class: activators; 330,000 tested, 0.19% active; AID 485353; note: nearly all actives have a fitted effect of over 55% in size
Pf growth 96h – P. falciparum growth inhibition at 96 hour, primary screen for plastid delayed-death inhibitors. Potency, µM (titrated, usually from 28.7 µM), actives largely listed as inhibitors. P. falciparum luciferase reporter growth, 96 h. 320,000 tested, 6.9% active; active = well fitted inhibition curve with a large enough effect; inconclusive = small, poorly fitted or top-dose-only effect, or another doubt; inactive = no such curve, though single readings can be large or run the other way
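Infected RBCs, 2% Hct / 0.05% parasitemia final; luciferase-reporter P. falciparum; cpd 96 h, 37 C, 5% CO2; luciferase detection reagent; luminescence.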
Pf growth 48h – inhibits P. falciparum growth in the first generation, 48 h. P. falciparum luciferase growth in erythrocytes, 48 h. Potency, µM (doses to about 28.7 µM), most hits filed as inhibitors. 310,000 tested, 5.9% active. AID 504832; active = well fitted inhibition curve with a large enough effect; inconclusive = small, poorly fitted or top-dose-only effect, or another doubt; inactive = no such curve, though single readings can be large or run the other way
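Compounds are pin-transferred into medium, infected erythrocytes (2% hematocrit, 0.1% parasitemia final) are added, and plates sit one parasite generation at 37 C in 5% CO2. Detection reagent is then added and luminescence measured.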
Numbers stand for hits; . = inactive; ? = inconclusive; / = no result given; ! = not active in a repeat; [ ] = another dose, or the depositor's remark. Unless noted, calls come from the whole dose curve.

SMILES	NS1 function inh	RE007 growth inh	SARS PLP yeast	Pf growth 96h	Pf growth 48h
c1ccc2c(-c3nc(C4CCCCC4)no3)cc(-c3ccncc3)nc2c1	.	.	.	?	2.6µM
Cn1c(=O)c2c(nc(CN3CCC(C(N)=O)CC3)n2Cc2c(F)cccc2Cl)n(C)c1=O	.	.	.	10.4µM	?
O=C(OCC(=O)c1c[nH]c2ccccc12)c1ccco1	.	.	.	5.22µM	.
COc1ccc(C)cc1N(C(=O)COc1cccc(F)c1)c1nc2ccccc2s1	.	.	.	?	0.74µM
COC(=O)C1=C(c2ccc(-c3ccccc3)c(F)c2)C[C@@H]2CC[C@H]1N2C(=O)N1CCCCC1	/	.	.	?	10µM
NC(=O)C1CCN(C(=O)c2ccc3c(=O)n(Cc4ccco4)c(SCc4ccc([N+](=O)[O-])cc4)nc3c2)CC1	.	.	.	?	11.7µM
CC1CCN(CC(=O)Nc2ccc(N3CCCCCC3)cc2)CC1	.	.	.	?	?
N=C1/C(=C\c2coc3ccc(O)cc3c2=O)C(=O)N=C2SC=CN12	.	.	.	.	.
NC(N)=Nc1nc(CSCC/C(N)=N/S(N)(=O)=O)cs1	.	.	.	4.3µM!	.
COc1cc(/C=N/NC(=O)c2nnn(-c3nonc3N)c2C(C)C)ccc1OCc1ccccc1	.	.	.	9.28µM	?
CCCn1c(SCC(=O)Nc2cccc(C)n2)nnc1C(C)C	.	.	.	.	.
C[n+]1c2ccccc2nc2ccc(NCCO)cc21	.	3.55µM	.	0.131µM	0.117µM
COc1cccc(O)c1CN1CCCC(C(=O)c2cccc(C(F)(F)F)c2)C1 (stereo not given)	.	.	.	?	2.94µM
Cc1[nH]c2ccccc2c1C(=O)C(=O)N1c2ccccc2CC1C (stereo not given)	.	.	.	12µM	6.6µM
CCOC(=O)N1CCN(C(=O)COc2ccc3ccccc3c2Br)CC1	.	.	.	13µM	.
c1ccc(-c2ccccc2-c2nc(-c3ccncc3)no2)cc1	.	.	.	.	?
O=[N+]([O-])c1ccc(C2=Nn3c(nnc3-c3ccc(Cl)cc3)SC2)o1	.	/	/	/	/
Cc1ccccc1CCNC(=O)c1ccc(Cl)c(S(=O)(=O)N2CC(C)OC(C)C2)c1 (stereo not given)	/	.	.	13.1µM	13.1µM
O=C(/C=C/c1ccc(Br)o1)Nc1nnc(C2CC2)s1	.	/	.	?	.
FC(F)(F)c1ccc(Cl)c(N/N=C/c2ccc(N3CCOCC3)s2)c1	?	.	.	7.4µM	?
Cc1ccc(C)c(-c2cc(C(=O)N/N=C/c3cccnc3)c3ccccc3n2)c1	.	.	.	4.65µM	?
COCCCNC(=S)NNC(=O)c1ccccc1Br	.	.	.	.[1.15 µM]	.
N#CCCN(C(=O)CN1CCN(S(=O)(=O)c2ccc(Cl)s2)CC1)c1ccc(F)cc1	/	.	.	/	/
C[C@@H]1CN([C@H](C)CO)C(=O)CCCn2nncc2CO[C@@H]1CN(C)S(=O)(=O)c1ccc2ccccc2c1	/	.	/	/	/
Cn1cc(/C=C/C(=O)N2CCCC(C(=O)c3cccc4ccccc34)C2)cn1 (stereo not given)	.	.	.	.	.
SMILES	NS1 function inh	RE007 growth inh	SARS PLP yeast	Pf growth 96h	Pf growth 48h
COc1ccc(NS(=O)(=O)c2cccc(C(=O)NCC(c3cccs3)N3CCOCC3)c2)cc1 (stereo not given)	/	.	.	/	/
COc1ccc(C(=O)N[C@H](C(=O)Nc2sccc2C(N)=O)C(C)C)cc1	.	.	.	.	.
CCCn1c(SCc2ccccc2)nc2c1c(=O)[nH]c(=O)n2C	.	.	.	/	.
COc1ccc([N+](=O)[O-])cc1N(CC(O)CN1C(=O)NC(C)(C)C1=O)S(=O)(=O)c1ccccc1 (stereo not given)	.	.	.	15µM	.
COCCCN1C(=O)/C(=C\c2ccc3c(c2)OCO3)C(C(=O)OC)=C1C	.	.	.	.	.
CC(C)C[C@@H](CN1CCC[C@@H]1CN1C(=S)NC[C@@H]1Cc1ccc(O)cc1)N1C[C@H](Cc2ccc(O)cc2)N(CC2CCCCC2)C1=S	/	.	/	/	/
C=CCN1C[C@H](C)N([C@H](c2ccc(C(=O)N(CC)CC)cc2)c2cccc(OC)c2)C[C@H]1C	/	/	/	.	4.8µM
O=C(CNc1cccc([N+](=O)[O-])c1)N/N=C/c1ccc([N+](=O)[O-])o1	.	.	.	.	?
CCCN1CCC(NC(=S)Nc2ccc(C(=O)OCC)cc2)CC1	.	.	.	.	12µM
CC(=O)NCCn1c(SCc2ccc(C)cc2C)nc2ccccc2c1=O	.	.	.	.	/
CCOc1ccc(C(=O)N2CCN=C2SC)cc1OCC	.	.	.	.	?
COc1ccc(C2CC(=O)Oc3cc(OC)ccc32)cc1 (stereo not given)	/	.	.	/	/
C1CCCCCC(NCCN2CCNCC2)CCCCC1	.	.	.	?	?
Cc1nc2cc(-c3ccc(Br)cc3)[nH]n2c(=O)c1Cl	.	.	.	9.3µM	?
Clc1cccc(-c2nc3c4ccccc4ccn3c2CC2CCCCC2)c1	/	.	/	/	/
C=CCNC(=S)N1CCN(C2CCCCC2)CC1	.	.	.	.	?
O=C(CN1CCc2cc3c(cc2C1)OCCCO3)Nc1c(F)cccc1F	.	.	.	?	.
CCOc1cc2[nH]c(=S)n(CCC(=O)N3CCc4ccccc4C3)c(=O)c2cc1OCC	.	.[3.69 µM]	.	9.3µM	?
CCN(CC)C(=O)c1c2c(nc3ccccc13)-c1ccccc1CC2	.	.	.	?	7.4µM
FC(F)(F)c1nnc2c(Sc3ccccc3)nc3ccccc3n12	.	.	.	.	.
CCCC(=O)NC(=S)Nc1ccc(N2CCOCC2)c(Cl)c1	.	.	.	11.7µM	?
Cc1ccc(C)c(SCC(=O)NCC(c2ccco2)N2CCCCC2)c1 (stereo not given)	/	.	?	?	?
CC(C)[C@H](NC(=O)c1ccco1)C(=O)OCC(=O)c1ccc(Br)s1	/	.	.	/	/
C=CCOc1cccc(/C=C2\C(=O)N(Cc3ccc(C)cc3)C(C)=C2C(=O)OC)c1	.	.	.	6.57µM	14.7µM
CCCn1c(SCC(=O)Nc2cccc(NC(C)=O)c2)nnc1C(C)C	.	.	.	4.1µM	.
CCOC(=O)C1CCN(CC(=O)c2ccc(O)c(C)c2O)CC1	.	.	.	?	.
COc1ccc(Nc2nc(NCCCN3CCOCC3)nc(N)c2[N+](=O)[O-])cc1	.	.	.	?	?
Cc1cccc(NC(=O)CSc2nnc3ccc(-c4cccnc4)nn23)c1	/	.	/	/	/
